Peg3 prom inh-1 – Peg3 promoter-driven luciferase inhibitors, primary screen, cell-based, HeLa, luciferase luminescence | HeLa PEG-Prom luciferase reporter, overnight | 360,000 tested, 1.7% active | inhibition, % at 20 µM;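 active = inhibition of at least 50% at 20 µM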
HIF-2a block – HIF-2a reporter inhibitors, primary screen, luminescence, 786-0 RCC cells. 786-0 RCC cells HIF-2a reporter, luciferase luminescence, overnight. inhibition, % at 18.8 µM. 360,000 tested, 0.72% active. AID 624352, 2012;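 active = inhibition of the luminescence signal of 40% or more relative to plate controls, in a single-dose primary screen at 18.75 µM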
CF NFkB inh – inhibitors of PAF-induced NF-kB signaling, primary screen, cell-based, GFP fluorescence, uHTS; inhibition, % at 5 µM; 360,000 tested, 0.86% active; KKLEB NF-kB-GFP reporter, GFP fluorescence overnight;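 active = at least 50% inhibition at 5 µM, scaled per plate between neutral and stimulator controls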;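 note: PAF is a Pseudomonas aeruginosa culture filtrate used as stimulus; plate controls were PAF-stimulated DMSO wells for no effect and unstimulated DMSO wells for full effect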
ABHD5 PLIN5 PPI – ABHD5-PLIN5 interaction inhibitors, primary screen, cell lysate, split luciferase complementation, luminescence; inhibition, % at 4 µM; Perilipin-5 (Homo sapiens) + 1-acylglycerol-3-phosphate O-acyltransferase ABHD5 (Homo …; Split G. princeps luciferase complementation, 4 h; AID 602281, 2012; 360,000 tested, 0.78% active;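 active = inhibition above the mean inhibition across every tested compound plus 3 SD, cut at about 22% in these data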;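 note: 0% = DMSO only wells and the 100% control is not disclosed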
Target sequence (Q00G26 whole entry, looked up): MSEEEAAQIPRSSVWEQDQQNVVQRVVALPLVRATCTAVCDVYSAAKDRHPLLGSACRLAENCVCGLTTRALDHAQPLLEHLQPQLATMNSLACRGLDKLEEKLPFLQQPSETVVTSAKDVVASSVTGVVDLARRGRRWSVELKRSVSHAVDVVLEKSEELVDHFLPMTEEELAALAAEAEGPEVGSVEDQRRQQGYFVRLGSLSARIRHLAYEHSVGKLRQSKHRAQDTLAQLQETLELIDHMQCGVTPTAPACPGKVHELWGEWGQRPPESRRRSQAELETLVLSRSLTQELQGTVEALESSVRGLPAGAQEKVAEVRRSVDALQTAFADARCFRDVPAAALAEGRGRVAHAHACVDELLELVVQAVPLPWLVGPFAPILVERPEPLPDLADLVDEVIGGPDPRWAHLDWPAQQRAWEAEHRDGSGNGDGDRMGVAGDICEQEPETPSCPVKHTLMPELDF
Target sequence (Q8WTS1 whole entry, looked up): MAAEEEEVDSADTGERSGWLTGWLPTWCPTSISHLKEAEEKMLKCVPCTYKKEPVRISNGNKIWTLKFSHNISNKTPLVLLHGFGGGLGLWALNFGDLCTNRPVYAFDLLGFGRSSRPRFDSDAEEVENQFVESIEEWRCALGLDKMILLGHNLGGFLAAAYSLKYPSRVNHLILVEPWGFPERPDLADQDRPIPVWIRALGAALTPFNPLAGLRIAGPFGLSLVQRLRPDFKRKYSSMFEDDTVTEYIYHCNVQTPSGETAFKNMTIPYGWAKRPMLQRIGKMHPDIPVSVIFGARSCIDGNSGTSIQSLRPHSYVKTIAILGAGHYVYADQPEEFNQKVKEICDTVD
MITF TRPM1 inh – inhibitors of MITF-dependent TRPM1 promoter reporter, primary screen, cell-based, SK-MEL-5, single point, luciferase | SK-MEL-5 TRPM1 promoter luciferase, 24 h | 330,000 tested, 0.83% active | inhibition, % at 12.5 µM;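 active = mean inhibition across replicates of 60% or more, whatever share of single replicates reaches that level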
KKLEB cytotox – cytotoxicity in KKLEB CF airway cells, primary screen, cytotoxicity control for CF NF-kB inhibitor project, cell-based, uHTS, fluorescence assay plates | KKLEB CF airway cells viability, ATPlite luminescence, overnight; hits give low values; cells stimulated with P. aeruginosa culture filtrate | activity change (cytotoxicity), % at 5 µM | 360,000 tested, 0.36% active | AID 602141, 2011;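 active = corrected activity change at or below -50% at 5 µM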
Peg3 prom inh-2 – Peg3 promoter reporter inhibitors, retest, confirmation, cell-based, HeLa, luciferase reporter, single concentration. shares compounds with Peg3 prom inh-1. 1,300 tested, 84% active. AID 602417, 2012. inhibition, % at 20 µM. HeLa PEG-Prom luciferase reporter, luminescence, overnight;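 active = at 20 µM dose, 40% or more inhibition averaged across four replicates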
CF NFkB conf – inhibitors of PAF-induced NF-kB signaling, retest, confirmation, cell-based, GFP fluorescence, single concentration; inhibition, % at 5 µM; 1,300 tested, 64% active; KKLEB CF airway cells, overnight; shares compounds with CF NFkB inh; AID 602472, 2012; in the data active = inhibition above about 40%;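 note: stimulus PAF is a Pseudomonas aeruginosa filtrate and not platelet activating factor; plate controls were DMSO wells with stimulus for no effect and unstimulated DMSO wells for full effect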
Mdm2-MdmX confirm – retested Mdm2-MdmX interaction blockers, confirmation, cell-based, luminescence, single concentration, set 2. shares compounds with HIF-2a block. SaOS-2 split-luciferase Mdm2/MdmX complementation. inhibition, % at 8 µM. 740 tested, 99% active. AID 504601, 2011;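 active = mean inhibition of the luminescence signal across two replicates at or above 26 percent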
HIF-2a inh conf – HIF-2a reporter inhibitor retest, confirmation, luminescence, 786-0 RCC cells; shares compounds with HIF-2a block; HIF-2a luciferase reporter luminescence, overnight; inhibition, % at 18.8 µM; 1,800 tested, 56% active;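 active = mean inhibition across four replicates of at least 40 percent at the single tested concentration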
HIF-1a cs – HIF-1a luciferase reporter signal reduction – MiaPaCa-2 cells, single concentration, counter-screen for HIF-2a inhibitor project, confirmation; shares compounds with HIF-2a block; MiaPaCa-2 HIF-1a luciferase reporter, desferoxamine, overnight; inhibition, % at 18.8 µM; 1,800 tested, 72% active; AID 651589, 2012;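 active = mean inhibition of the reporter signal across four replicates at the single tested dose of 50% or more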
Starred values were filed as active, the others as inactive; x = no result shown. An excerpt weighted towards active compounds, which were near 3.1% of everything screened.

SMILES | Peg3 prom inh-1 | HIF-2a block | CF NFkB inh | ABHD5 PLIN5 PPI | MITF TRPM1 inh | KKLEB cytotox | Peg3 prom inh-2 | HIF-2a inh conf | HIF-1a cs | others
O=C1CCC2S/C(=C/Nc3ccc(C(F)(F)F)cc3)C(=O)N12 (stereo not given) | 66.9* | 96.8* | -3.9 | 1.6 | 86.1* | 5.3 | 89.5* | 98.3* | 105.2*
C(=Cc1cnc2ccccc2n1)c1ccc2c(c1)OCO2 | 69.3* | 59.3* | -30.9 | 3.3 | x | -64.7* | 84.6* | 91.9* | 99.3*
Cc1ccc(NC(=O)CCN2CCN(CCO)CC2)cc1 | 15.5 | 7.9 | -4.0 | 8.7 | -2.0 | 3.5 | x | x | x
COc1ccccc1N1CCN(C2=CC(=O)CCC2)CC1 | -9.4 | -19.4 | -15.2 | 20.7 | 7.0 | 10.9 | x | x | x
O=C(Nc1cccc(C(=O)O)c1)Nc1ccc2c(c1)OCO2 | 84.0* | 83.1* | 13.6 | 1.2 | 89.3* | -4.3 | 73.5* | x | x | Mdm2-MdmX confirm=63.5*
CC1(C(=O)NS(=O)(=O)c2cccc(OC(F)F)c2)CCN1C(=O)CC(c1ccccc1)c1ccccc1 (stereo not given) | 2.4 | 11.6 | 9.4 | -4.6 | x | 3.2 | x | x | x
N#Cc1cc2c(nc1SC1CC(=O)N(c3ccccc3)C1=O)CCC2 (stereo not given) | 57.2* | 59.3* | 8.6 | -5.3 | 65.3* | -3.6 | 59.1* | 82.6* | 62.9*
O=C(O)c1ccc(N/N=C/c2ccc(C(F)(F)F)cc2)cc1 | 66.0* | 44.9* | 6.3 | -7.8 | 67.9* | -2.3 | 51.9* | 68.0* | 32.9
CCCCNc1nc(=S)n(-c2ccccc2)c(C)c1C(C)=O | 113.7* | 51.0* | 7.4 | -6.8 | 64.3* | 1.5 | 93.8* | -12.3 | 30.2
CC(C)C[C@H]1CN([C@@H](Cc2ccc(O)cc2)CN2CCC[C@@H]2CN2C(=S)NC[C@@H]2Cc2ccccc2)C(=S)N1CC1CCCCC1 | 6.1 | -5.4 | 3.2 | 14.2 | x | -2.8 | x | x | x
CN1CCN(c2ccc(-c3ccc4ccccc4n3)cc2)CC1 | 105.0* | 87.3* | 10.2 | 11.3 | 75.9* | -58.6* | 95.2* | 96.7* | 87.4*
Cc1ccn2c(NC3CCCC3)c(-c3ccncc3)nc2c1 | 19.5 | 9.4 | -3.2 | -1.9 | 10.5 | -3.6 | x | x | x
O=C(N/N=C/c1sc(N2CCOCC2)nc1-c1ccccc1)c1cccc(S(=O)(=O)N2CCCC2)c1 | 65.7* | 32.3 | -26.1 | 4.3 | 52.3 | 5.2 | 65.7* | x | x | Mdm2-MdmX confirm=80.0*
O=C(Nc1ccc(Br)cc1)c1cnc[nH]1 | -153.7 | -158.0 | -23.8 | 8.1 | -41.1 | 3.2 | x | x | x
Cc1noc(-c2ccc(Cl)cc2)c1C(=O)O/N=C(\N)c1ccc(C(C)(C)C)cc1 | 112.5* | 0.0 | 10.0 | 0.8 | -7.4 | -2.5 | 98.4* | x | x | Mdm2-MdmX confirm=102.7*
O=C(COc1ccccc1[N+](=O)[O-])NCC1(N2CCCCC2)CCCCC1 | 6.0 | -5.7 | -6.0 | -1.2 | 6.9 | -1.9 | x | x | x
COC(=O)/C=C/c1ccc2c(c1)S(=O)(=O)N(Cc1ccc(OC)cc1)[C@H]2CC(=O)OC | -1.7 | 4.9 | -22.2 | 4.9 | -4.4 | 8.4 | x | x | x
COc1ccc(CCNC(=O)Nc2nc(C(N)C3CCCCC3)cs2)cc1OC (stereo not given) | 20.8 | 16.6 | -15.8 | 3.6 | x | -5.1 | x | x | x
Cc1cc(C)cc(NS(=O)(=O)c2ccc3c(c2)c(=O)n(C)c(=O)n3C)c1 | 53.6* | 50.1* | 33.2 | -8.0 | 59.6 | 5.3 | 69.8* | 41.1* | 100.8*
COC(=O)c1ccc2nc(Nc3nc4ccc(F)cc4s3)sc2c1 | 79.4* | 89.5* | -9.7 | -1.3 | 83.6* | 0.9 | 89.8* | 97.8* | 87.6*
O=C(Nc1ccccc1)NN(C(=O)CCl)c1ccccc1 | 100.0* | 58.1* | 69.7* | 11.4 | 87.3* | -33.8 | 92.4* | 67.3* | 90.0* | Mdm2-MdmX confirm=103.0*
Cc1ccc(NC(=O)O/N=C/c2c(C)nn(C(C)(C)C)c2C)cc1Cl | 104.3* | 91.2* | 14.2 | -3.4 | 83.0* | -26.0 | 98.1* | 97.2* | 104.5* | Mdm2-MdmX confirm=101.2*
O=C1C=C(c2ccc3c(c2)OCO3)C[C@@H](c2ccc(Cl)cc2)C1 | -7.5 | -8.2 | -6.0 | 6.8 | x | 1.9 | x | x | x
CCCCCCCCCCCCCCCC(O)C[N+](C)(C)CCO (stereo not given) | 103.8* | 62.5* | 54.3* | 5.5 | 3.5 | -61.7* | 86.5* | 51.9* | 92.0*
COc1cccc(CNC(=O)CCc2nc3cc(S(=O)(=O)N4CCOCC4)ccc3n2C)c1 | -11.1 | -40.5 | -0.1 | -3.4 | 6.0 | 13.6 | x | x | x
SMILES | Peg3 prom inh-1 | HIF-2a block | CF NFkB inh | ABHD5 PLIN5 PPI | MITF TRPM1 inh | KKLEB cytotox | Peg3 prom inh-2 | HIF-2a inh conf | HIF-1a cs | others
CCN1C(=O)C(O)(CC(=O)c2cccc(-n3cccc3)c2)c2ccccc21 (stereo not given) | 36.1 | 8.7 | -0.7 | -4.1 | 9.3 | -10.3 | x | x | x
COc1ccc(N2C(=O)CCC(C(=O)N3CCN(c4ccccn4)CC3)C2c2ccc(F)cc2)cc1 (stereo not given) | 13.9 | 18.7 | 10.4 | -0.5 | -5.8 | 18.5 | x | x | x
N#CC(C#N)=C1C=CC=CN1/C(=C\c1ccco1)C(=O)c1ccc(Cl)cc1 | 103.7* | 94.3* | 84.6* | 87.1* | 89.8* | -49.7 | 100.4* | 97.6* | 97.1* | CF NFkB conf=10.0
Cc1ccc(NC(=O)CN(C)C(=O)c2cccnc2Nc2cccc(C(F)(F)F)c2)cc1 | 46.9 | 4.4 | 0.5 | -9.4 | -4.3 | -23.3 | x | x | x
CCOC(=O)C1=C(COC(=O)c2ccccc2[N+](=O)[O-])NC(=O)NC1C (stereo not given) | 6.2 | -0.4 | -19.9 | -6.5 | 4.2 | 15.7 | x | x | x
COc1ccc2cc3c(N)nn(C(=O)Cc4ccccc4OC)c3nc2c1 | 41.9 | 35.9* | 54.5* | 3.3 | 26.6 | -10.3 | x | 13.5 | 88.6* | CF NFkB conf=67.9*
O=C(Cn1ncc(Cl)c(Cl)c1=O)N1CCN(Cc2ccccc2)CC1 | 103.1* | 96.0* | 88.2* | 5.5 | 98.5* | -67.8* | 94.7* | 60.7* | 106.2*

Screens (PubChem BioAssay)
